The text below walks through data of the supplement of paper PMC8975748.

Structures can show the parent of a compound that is named as a salt.

In the assay the test system is Saccharomyces cerevisiae BY4741 SeMeCo community. Briefly: z-score of subpopulation abundance vs DMSO median, subpopulation auxotrophic for LM; higher = larger share of this subpopulation than in DMSO controls. The conditions noted are these: 10 µM; 24 h; SM minimal medium; subpopulation (auxotrophy): LM. As for the experimental part: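 Fluorescent four-plasmid SeMeCo (self-establishing metabolically cooperating S. cerevisiae BY4741 community; plasmids pH-mRuby2, pL-mWasabi, pU-eCFP, pM-TagRFP657) was grown 24 h in minimal SM medium with each Selleck FDA-approved drug at 10 µM in 384-well plates. Cells were fixed and imaged by high-content confocal microscopy. For each auxotrophic subpopulation (and the prototroph), a z-score gives the deviation from the DMSO vehicle-control population median.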
Take `Cc1cc(O)ccc1Cl` [Chlorocresol]: the “z-score of subpopulation abundance” value is -0.37.

Consider `CC[C@@]1(O)C(=O)OCc2c1cc1n(c2=O)Cc2cc3ccccc3nc2-1` [Camptothecin], for which the “z-score of subpopulation abundance” value is -0.25.

As to `CCOC(=O)Nc1ccc(NCc2ccc(F)cc2)cc1N` [Retigabine 2HCl], the “z-score of subpopulation abundance” value came to 0.17.

In the case of `NCCc1c[nH]c2ccc(O)cc12` [Serotonin HCl], the “z-score of subpopulation abundance” value was -1.09.

With `CCN(CC)CCOC(=O)C(O)(c1ccccc1)c1ccccc1` [Benactyzine hydrochloride], the “z-score of subpopulation abundance” value is 0.4.

Turning to `CC[C@H]1[C@@H]2C[C@H]3[C@@H]4N(C)c5ccccc5[C@]45C[C@@H]([C@@H]2[C@H]5O)N3[C@@H]1O` [Ajmaline], the “z-score of subpopulation abundance” value was -0.31.

Turning to `CN(C)[C@@H]1C(=O)C(C(N)=O)=C(O)[C@@]2(O)C(=O)C3=C(O)c4c(O)cccc4[C@@](C)(O)[C@H]3[C@H](O)[C@@H]12` [Oxytetracycline (Terramycin)], the “z-score of subpopulation abundance” value was -0.04.

For `C=C(C)[C@H]1Cc2c(ccc3c2O[C@@H]2COc4cc(OC)c(OC)cc4[C@@H]2C3=O)O1` [Rotenone (Barbasco)], the “z-score of subpopulation abundance” value is -0.22.

`C#C[C@]1(O)C=C[C@H]2[C@@H]3CCC4=CC(=O)CC[C@@H]4[C@H]3CC[C@@]21CC` [Gestodene]: the “z-score of subpopulation abundance” value stood at 0.29.

`CC[N+](C)(CC)CCOC(=O)C(O)(c1ccccc1)c1ccccc1` [Methylbenactyzine Bromide]: the “z-score of subpopulation abundance” value is -0.89.

Take `COc1ccc(C=O)cc1` [p-Anisaldehyde]: the “z-score of subpopulation abundance” value was -0.17.

Consider `N#Cc1nn(-c2c(Cl)cc(C(F)(F)F)cc2Cl)c(N)c1[S+]([O-])C(F)(F)F` (centres undefined) [Fipronil], for which the “z-score of subpopulation abundance” value is -0.79.

For the compound `CN1[C@@H]2CC[C@H]1C[C@@H](OC(=O)C(CO)c1ccccc1)C2` (some centres undefined) [Atropine sulfate monohydrate], the “z-score of subpopulation abundance” value was -0.12.

For `CC(=O)OCC1=C(C(=O)O)N2C(=O)C(N)C2SC1` (centres undefined) [7-Aminocephalosporanic acid], the “z-score of subpopulation abundance” value was -0.28.

On to `CN(C)C(=O)Oc1ccc[n+](C)c1` [Pyridostigmine Bromide], for which the “z-score of subpopulation abundance” value was -0.35.

For `CN1[C@@H]2C[C@@H](OC(=O)[C@H](CO)c3ccccc3)C[C@H]1[C@@H]1O[C@@H]12` [Scopolamine HBr], the “z-score of subpopulation abundance” value is -0.51.

For `C[N+]1(C)[C@@H]2C[C@@H](OC(=O)[C@H](CO)c3ccccc3)C[C@H]1[C@@H]1O[C@@H]12` [Methscopolamine], the “z-score of subpopulation abundance” value was -0.56.

`C=CC[C@]1(O)CC[C@H]2[C@@H]3CCC4=CC(=O)CCC4=C3C=C[C@@]21C` [Altrenogest]: the “z-score of subpopulation abundance” value was 0.15.

With `CC(C)(O)C(Cl)(Cl)Cl` [Chlorobutanol], the “z-score of subpopulation abundance” value amounted to 0.13.

Regarding `NCC(O)c1ccc(O)cc1` (racemic) [(+,-)-Octopamine HCl], the “z-score of subpopulation abundance” value came to 0.

Consider `CN(C)C(=O)Oc1cccc([N+](C)(C)C)c1` [Neostigmine Bromide], for which the “z-score of subpopulation abundance” value turned out to be 0.26.

Turning to `CCOC(=O)Nc1ccc(NCc2ccc(F)cc2)cc1N` [Retigabine], the “z-score of subpopulation abundance” value was -0.12.

On to `C[C@@H]1O[C@@H](O[C@H]2C[C@@H](O)[C@]3(CO)[C@H]4[C@H](O)C[C@]5(C)[C@@H](C6=CC(=O)OC6)CC[C@]5(O)[C@@H]4CC[C@]3(O)C2)[C@H](O)[C@H](O)[C@H]1O` [Ouabain], for which the “z-score of subpopulation abundance” value was -0.83.

For the compound `N[C@@H]1C[C@H]1c1ccccc1` [Tranylcypromine (2-PCPA) HCl], the “z-score of subpopulation abundance” value is -0.94.

`CN[C@@H]1[C@@H](O)[C@@H](O[C@@H]2[C@@H](O)[C@H](O[C@H]3O[C@H](CN)CC[C@H]3N)[C@@H](N)C[C@H]2N)OC[C@]1(C)O.CN[C@@H]1[C@@H](O)[C@@H](O[C@@H]2[C@@H](O)[C@H](O[C@H]3O[C@H]([C@@H](C)N)CC[C@H]3N)[C@@H](N)C[C@H]2N)OC[C@]1(C)O.CN[C@@H]1[C@@H](O)[C@@H](O[C@@H]2[C@@H](O)[C@H](O[C@H]3O[C@H]([C@@H](C)NC)CC[C@H]3N)[C@@H](N)C[C@H]2N)OC[C@]1(C)O` [Gentamicin Sulfate]: the “z-score of subpopulation abundance” value was -0.12.

For `C=CN1CCCC1=O.II` [Povidone iodine], the “z-score of subpopulation abundance” value was -0.46.

With `C[C@H]1O[C@H](O[C@H]2[C@H](O)[C@@H](O)[C@@H](O)[C@H](O)[C@@H]2O)[C@@H](N)C[C@@H]1NC(=N)C(=O)O` [Kasugamycin hydrochloride], the “z-score of subpopulation abundance” value was 0.45.

Consider `CN1c2ccccc2C(NCCCCCCC(=O)O)c2ccc(Cl)cc2S1(=O)=O` (centres undefined) [Tianeptine sodium], for which the “z-score of subpopulation abundance” value is -0.12.

For the compound `CCN(C)C(=O)Oc1cccc([C@H](C)N(C)C)c1` [Rivastigmine Tartrate], the “z-score of subpopulation abundance” value was 0.

As for `CC(C)=CCOc1c2occc2cc2ccc(=O)oc12` [Imperatorin], the “z-score of subpopulation abundance” value stood at 0.

For the compound `CN1[C@@H]2C[C@@H](OC(=O)[C@H](CO)c3ccccc3)C[C@H]1[C@@H]1O[C@@H]12` [Scopolamine HBr trihydrate], the “z-score of subpopulation abundance” value is -0.12.

Turning to `C[N+](C)(C)CCCCCCCCCC[N+](C)(C)C` [Decamethonium Bromide], the “z-score of subpopulation abundance” value was -0.15.

For `CCCCCCCCCCCCCCCC[n+]1ccccc1` [Cetylpyridinium Chloride], the “z-score of subpopulation abundance” value is 0.44.

For the compound `CCN1CC2(OC(=O)c3ccccc3NC(C)=O)CCC(OC)C34C1C(CC23)C1(O)CC(OC)C2CC4C1(O)C2OC` (centres undefined) [Lappaconitine], the “z-score of subpopulation abundance” value is -0.33.
